# Compound activity (PubChem)
# Most compounds without a hit are left out; they make up all but 3.3% or so of the library.
# PERK inhibitor – block of dimerizer-induced PERK translation repression, primary screen, PERK inhibitor project, CHO PERK-DD cells, SEAP luminescence, HTS | AID 1416, 2008 | 0.17% of 220,000 active | CHO PERK-DD fusion, SEAP luminescence translation reporter | inhibition, % at 5.6 µM | Eukaryotic translation initiation factor 2-alpha kinase 3 (Homo sapiens), Q9NZJ5;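 active = inhibition above the mean inhibition of all tested compounds plus 3 SD, set separately per screening campaign, cut at about 2.9% in these data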;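 also: PERK kinase domain activated by AP20187 dimerizer at 100 nM; 0% = DMSO with dimerizer and 100% = rapamycin at 8.4 µM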
# Arbovirus anti – antivirals against arbovirus infection, primary screen, cell-based, full library, 10K replicate subset; inhibition, % at 10 µM; 0.37% of 200,000 active; arbovirus infection cell-based antiviral screen; in the data active = inhibition above about 30%
# WT yeast gro inh – growth inhibition of WT strain, primary screen, mitochondrial fusion inhibitor project, WT and mutant strains, chemical genetic; mitochondrial fusion phenotypic screen; 2.1% of 190,000 active; AID 1362, 2008; inhibition, % at 10 µM; in the data active = inhibition above about 58%; tested in S. cerevisiae
# ROMK mod – ROMK potassium channel modulators, primary screen, cell-based, thallium flux, MLSMR library; ATP-sensitive inward rectifier potassium channel 1 (Homo sapiens), P48048; B-score at 10 µM; 2% of 130,000 active; AID 1918, 2009; Tet-inducible ROMK, thallium flux fluorescence; actives lie on both sides;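 active = signal ratio slope over the read window, or its plate-corrected B-score, at least 3 SD from the plate mean, either direction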;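 also: B-score of the F/F0 ratio slope over 7 to 12 s after thallium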
# The depositor's hits bear a star; · = no result given.
SMILES,PERK inhibitor,Arbovirus anti,WT yeast gro inh,ROMK mod
Cc1ccc(NC(=S)NCCO)c(C)c1,2,2,7,·
CC(C)CN(CC(C)C)C(=O)Cc1coc2ccc3ccccc3c12,-1,-19,-9,-0.87
O=C(O)c1ccc(C=C(c2nc3ccccc3s2)c2nc3ccccc3s2)cc1,1,-34,74*,-0.085
COC(=O)[C@@]1(Cc2ccc(F)cc2)[C@H]2c3cc(C(=O)N4CCCC4)n(CCO)c3C[C@H]2CN1C(=O)c1ccccc1,0,6,4,-0.61
COc1cccc(NC(=S)N2CCN(C(c3ccccc3)c3ccccc3)CC2)c1,-1,-14,49,0.47
CC(C)N1CCc2c(sc(NC(=O)CCc3ccccc3)c2C(N)=O)C1,1,14,-10,0.00053
CSc1cccc(NC(=S)Nc2cc(C)ccc2C)c1,-2,·,·,·
CCN1C(=O)CSc2ccc(C(=O)NCc3ccc(OC)cc3)cc21,-1,3,-19,-0.31
CN(C)c1cc[n+](CC(=O)Nc2ccc(Oc3ccccc3)cc2)cc1,1,-3,76*,-0.6
CC1CCN(S(=O)(=O)c2ccc(NC(=O)CCN3C(=O)c4ccccc4C3=O)cc2)CC1,0,-2,6,-0.46
CCOC(=O)C1CCN(C(=O)CN(c2cc(OC)ccc2OC)S(=O)(=O)c2ccccc2)CC1,-1,-1,16,·
Cn1c(=O)c2c(ncn2CC(COCc2ccccc2)OCc2ccccc2)n(C)c1=O (stereo not drawn),0,·,·,·
O=C(O)c1cccc(N2C(=O)/C(=C/c3ccc(SCc4ccc(Cl)cc4)o3)SC2=S)c1,3,-2,37,-4.2*
S=C(N/N=C1\CCc2ccccc21)NC1CCCCC1,0,-1,70*,-0.19
Fc1ccccc1CNC(=S)Nc1cccc(C(F)(F)F)c1,1,-9,35,·
OCc1cn(-c2ccccc2)nc1-c1ccc(-c2nn(-c3ccccc3)cc2CO)cc1,0,3,-9,0.016
O=C(COC(=O)CC(c1ccccc1)c1ccccc1)Nc1ccc(F)c(F)c1,1,2,59*,-0.02
O=c1cc(-c2cccs2)oc2ccc(Cl)cc12,0,7,-4,·
CCN1CCN(c2cc(-c3ccccc3)nc3cc(-c4cccc(F)c4)nn23)CC1,-1,-36,82*,-0.84
O=C(O)c1c(N2CCCCC2)ccc([N+](=O)[O-])c1N1CCCCC1,1,·,·,·
COc1ccc(/C=C2\SC(N3CCc4ccccc4C3)=NC2=O)cc1OC,0,6,50,·
O=C1NCN(c2ccccc2)C12CCN(CCCC(c1ccc(F)cc1)c1ccc(F)cc1)CC2,1,-30,73*,-0.8
CC1CN=C(N(C(=O)Nc2ccccc2)c2ccc(F)cc2)S1 (stereo not drawn),1,-4,11,·
Cc1ccc(C(=O)CCC(=O)Nc2ccc(Cl)c(S(=O)(=O)Nc3cccc(Cl)c3)c2)cc1,0,-7,-13,-0.33
COc1ccc2c(c1)[nH]c1c(=O)n(CCCn3ccnc3)cnc12,0,-3,·,0.4
SMILES,PERK inhibitor,Arbovirus anti,WT yeast gro inh,ROMK mod
S=C1NC(c2cccs2)=CC(c2ccc(Br)cc2)N1 (stereo not drawn),0,-3,72*,-0.54
Cc1ccc(C)c(/C=N/n2cc(-c3ccccc3)[nH]c2=S)c1,0,-8,71*,0.77
Cc1ccc(S(=O)(=O)N2CCN(C(=O)CSc3nc4ccccc4o3)C2)cc1,0,5,-10,·
C=C(C)COc1ccc(-c2[nH]ncc2-c2ccc(OC)cc2)c(O)c1,0,·,·,·
O=[N+]([O-])c1ccccc1/C=N/n1c(C2CCCCC2)n[nH]c1=S,0,-12,58*,·
COc1ccccc1NC(=O)CN1CCC(n2c(C)nc3cc(F)ccc32)CC1,-2,33*,-1,·
O=C(Nc1ccc(S(=O)(=O)N2CCN(Cc3ccccc3)CC2)cc1)c1cnccn1,0,4,60*,·
CC1(C)CC(=O)C(C=NCCCn2ccnc2)=C(O)C1,0,-1,2,·
CC(=O)Nc1ccc(NC(=O)Nc2cc(C)cc(C)c2)cc1,3.6*,·,·,-1.7
C=CCn1c(CCCNC(=O)CCC)nc2ccccc21,0,2,-3,·
CCOC(=O)c1csc(NC(=O)CSc2nnnn2CC)n1,1,-1,·,0.73
CCCCOC(=O)C(C)Nc1n[nH]c(=S)[nH]c1=O (stereo not drawn),0,9,-13,0.29
Cc1ccc(C(=O)Nc2ccccc2Oc2ccccc2)cc1[N+](=O)[O-],0,-7,61*,·
O=C(/C=C/c1c[nH]c2ccccc12)c1cccc2ccccc12,0,-21,61*,·
CCN(C(=O)CN1CCOCC1)c1c(N)n(Cc2ccccc2)c(=O)[nH]c1=O,0,1,-15,-0.51
Cc1cccc(-c2nnc(SCC(=O)NCc3ccc4c(c3)OCO4)n2C)c1,0,1,0,·
O=C(c1ccccn1)N1N=C2/C(=C/c3ccc(F)cc3)CCCC2C1c1ccc(F)cc1 (stereo not drawn),-1,-9,74*,·
CC(=O)Nc1cccc(-c2csc(Nc3ccc(Cl)cn3)n2)c1,2,-11,76*,·
COc1cc(OC)cc(C(=O)NCCCN2CCOCC2)c1,0,19,-16,0.65
O=C(Nc1nc(-c2ccccn2)cs1)c1ccc(Cl)s1,-1,-20,66,·
O=C(CSc1nc2sc3c(c2c(=O)n1-c1ccccc1)CCCC3)NCc1ccco1,0,-4,9,·
Cc1ccccc1OCCNc1cc(N2CC(C)NC(C)C2)ccc1[N+](=O)[O-] (stereo not drawn),-1,-33,87*,-0.7
Cc1onc(-c2ccccc2Cl)c1C(=O)O/N=C(\N)c1ccc([N+](=O)[O-])o1,-1,·,·,·
CN1CC(c2ccccc2Cl)C2(COc3ccccc3C2=O)C12C(=O)Nc1ccccc12 (stereo not drawn),-1,-18,59*,·
CCC(C)n1c(=S)[nH]c2c(sc3ccc([N+](=O)[O-])cc32)c1=O (stereo not drawn),0,-3,68*,5.3*
SMILES,PERK inhibitor,Arbovirus anti,WT yeast gro inh,ROMK mod
OC(CNCc1ccc(-c2ccccc2)cc1)c1ccccc1 (stereo not drawn),0,-16,60*,-1.6
CCN1CC(=O)Nc2cc(S(=O)(=O)N3CCOCC3)ccc21,3.7*,-2,6,-0.11
COc1ccc(/C=C/C(=O)N[C@H](C(=O)O)C(C)C)cc1,0,3,8,0.015
CCOC(=O)C1=C(C)n2c(s/c(=C/c3cccc([N+](=O)[O-])c3)c2=O)=NC1c1ccc(O)c(OC)c1 (stereo not drawn),-1,-38,70*,-0.23
COCCN(C(=S)Nc1ccc(C(C)C)cc1)C(C)c1cccs1 (stereo not drawn),1,15,63*,1.2
CCCOC(=O)CCCN1C(=O)/C(=C2\SC(=S)N(CCCC(=O)OCCC)C2=O)SC1=S,3.4*,·,·,·
CC(C)COC(=O)c1cccc2c1-c1ccccc1/C2=N\O,1,-32,62*,0.025
CCC(/C=C1\Sc2ccc(OC)cc2N1CC)=C\c1sc2ccc(OC)cc2[n+]1CCCS(=O)(=O)[O-],0,2,75*,-0.51
Clc1ccccc1N/N=C/c1ccc2c(c1)OCO2,2,-30,22,0.11
CCC(=O)Nc1ccc(Br)c(Cl)c1,2,4,91*,-0.83
